Reference: PubChem BioAssay (NCI)
About 83,000 compounds went through this panel and 20% of them were active in at least one assay; those are over-represented in the sample as a whole.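 Activity criterion: percent growth below 10, measured after cells in 96-well plates were exposed to a single compound concentration for 48 hours.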 Values without a mark were called inactive. Activity calls are given as the source filed them.

Key:
Experiment in all cases: NCI-60 one-dose screen, 48 h (100 = growth as untreated, 0 = no growth, -100 = all killed)
Settings in all cases: 10 µM unless noted
HCT-15 colon = system: HCT-15 colon
HT29 colon = system: HT29 colon
SNB-75 CNS = system: SNB-75 CNS
SNB-19 CNS = system: SNB-19 CNS
U251 CNS = system: U251 CNS
PC-3 prostate = system: PC-3 prostate
SK-MEL-5 melanoma = system: SK-MEL-5 melanoma
UACC-62 melanoma = system: UACC-62 melanoma
LOX IMVI melanoma = system: LOX IMVI melanoma
SK-MEL-28 melanoma = system: SK-MEL-28 melanoma
SK-MEL-2 melanoma = system: SK-MEL-2 melanoma
EKVX NSCLC = system: EKVX NSCLC
SN12C renal = system: SN12C renal
UO-31 renal = system: UO-31 renal
TK-10 renal = system: TK-10 renal
ACHN renal = system: ACHN renal
CAKI-1 renal = system: CAKI-1 renal
A498 renal = system: A498 renal
CCRF-CEM leukemia = system: CCRF-CEM leukemia
MOLT-4 leukemia = system: MOLT-4 leukemia

Row | SMILES | growth (HCT-15 colon) | growth (HT29 colon) | growth (SNB-75 CNS) | growth (SNB-19 CNS) [%] | growth (U251 CNS) | growth (PC-3 prostate) | growth (SK-MEL-5 melanoma) | growth (UACC-62 melanoma) | growth (LOX IMVI melanoma) | growth (SK-MEL-28 melanoma) | growth (SK-MEL-2 melanoma) | growth (EKVX NSCLC) | growth (SN12C renal) | growth (UO-31 renal) | growth (TK-10 renal) | growth (ACHN renal) | growth (CAKI-1 renal) | growth (A498 renal) | growth (CCRF-CEM leukemia) | growth (MOLT-4 leukemia)
1 | Cc1c2ccccc2nc2c1ccc1cccnc12 | 81.4% | 70.9% | 71.1% | 88.8 | 84.7% | 65.1% | 53% | 94.6% | 105% | 113% | 95.5% | 62.7% | 88.7% | 83.9% | 96.1% | 97.3% | 77% | 80.2% | 77.8% | 68.3%
2 | CCN1CCN(CC(=O)Nc2nc3ccc(NCc4ccc(Br)cc4)cc3s2)CC1 | -18.8% (active) | 2.33% (active) | 89.4% | 76.3 | 52.9% | 44.6% | 47.6% | -47.1% (active) | -76.4% (active) | -66.6% (active) | 55.4% | 68.2% | 63.8% | 59.5% | 87% | 74.6% | 35.5% | 88.8% | 34.2% | 31.7%
3 | COc1ccc(OC)c(Nc2nnc(-c3ccc(Cl)cc3)o2)c1 | 96% | 48.9% | 59.4% | 58.4 | 2.55% (active) | 88.4% | 104% | 97.5% | 73.8% | 102% | 96.9% | 82.5% | 90.1% | 51.8% | 36% | 30.8% | 65.3% | 96% | 108% | 88.5%
4 | CCN(CC)CCN(CCN(CC)CC)c1ccccc1 | 104% | 102% | 79.1% | 87.3 | 98.2% | 87.4% | 97.7% | 89.4% | 88.7% | 108% | 106% | 97.2% | 78.5% | 66.4% | 102% | 95.7% | 86.6% | 94.5% | 93.3% | 89.8%
5 | CCCCCCOC(=O)CC1=C(C)/C(=C/c2[nH]c(-c3ccc[nH]3)cc2OC)N=C1C | -34.9% (active) | 1.26% (active) | -5.75% (active) | 12.8 | -68.8% (active) | -23% (active) | -92.1% (active) | -64.5% (active) | -82% (active) | -64.9% (active) | -49.5% (active) | -35% (active) | -63% (active) | -86.9% (active) | -24.9% (active) | -19.5% (active) | 0.637% (active) | -49.4% (active) | -22.5% (active) | -30.3% (active)
6 | CCN1C(=O)N(CC)C2C1NN=C1SCC(=O)N12 (centres undefined) | 82% | 59.5% | 85.8% | 97 | 107% | 94% | 101% | 85.8% | 107% | 96.6% | 106% | 86.8% | 78.9% | 58.8% | 104% | 84.2% | 89.2% | – | 40% | 57.2%
7 | NS(=O)(=O)c1ccc(N/C=C/C(=O)c2cc3ccccc3oc2=O)cc1 | 93.5% | 108% | 76.1% | 103 | 97.2% | 93.7% | 92.6% | 93.7% | 93% | 111% | 109% | 84% | 96% | 62.4% | 125% | 99.7% | 80.1% | 111% | 108% | 103%
8 | CCOC(=O)NN1CC(O)=C(c2nc(-c3ccc(Br)cc3)cs2)C1=N | 115% | 108% | 101% | 98.7 | 113% | 85.2% | 103% | 110% | 106% | 113% | 128% | 104% | 161% | 87% | 116% | 111% | 92.9% | 93.4% | 86.2% | 75.9%
9 | Nc1c(C(=O)O)cc(Cl)cc1[N+](=O)[O-] | 104% | 97.7% | 89.8% | 112 | 104% | 80.8% | 103% | 96.4% | 100% | 109% | 110% | 103% | 93.9% | 79.3% | 118% | 96.5% | 111% | – | 78.6% | –
10 | COc1cc(/C=C2\C(=O)N(c3c(Cl)cccc3Cl)c3ccccc32)cc(OC)c1OCCCCCCn1c2ccccc2c(=O)c2ccccc21 | 108% | 103% | 73.6% | 98.4 | 103% | 87.1% | 96.1% | 93.3% | 98.4% | 99% | 96.2% | 111% | 96.8% | 74.3% | 112% | 91.9% | 82.9% | 123% | 104% | 90%
11 | O=C(O)CCCc1cnc2c3sccc3nc(SCc3c(Cl)cccc3Cl)n12 | 36.9% | 15.6% | 16% | 41 | 29.5% | 50.7% | 52.9% | 21.2% | 39.9% | 75.3% | 20.6% | 63% | 57.2% | 49% | 65.3% | 61.1% | 42.2% | 46.1% | 31.2% | 50.5%
12 | CCNC(=O)Oc1ccc(/C(=C(/C)Cc2ccc(OC)cc2)c2ccc(OCCN3CCCCCC3)cc2)cc1 | 18.7% | 2.15% (active) | 77.4% | 82.7 | 45.1% | 63.8% | 66.2% | 73.2% | -22% (active) | 75.3% | 87% | 71.3% | 69.2% | 52.9% | 84.2% | 94.2% | 82.5% | 70.5% | 41.6% | 35.2%
13 | CC(C)CCSc1nc(Nc2ccccc2)c(C#N)c(-c2ccccc2)n1 | 55.3% | 50.7% | -10.1% (active) | 19.3 | 2.98% (active) | 68.8% | 95.2% | 89.9% | 25.5% | 82.1% | 81.4% | 14.7% | 27.1% | 12.9% | 24.7% | – | 26.8% | -8.82% (active) | 54.9% | 80.7%
14 | Clc1nccc2c(-c3csc(-c4c[nH]c5ccccc45)n3)c[nH]c12 | -39.6% (active) | 23.6% | 41.4% | 71.8 | 20.9% | 40.1% | 55.8% | 43.9% | 28.2% | 23.9% | 79.5% | 63.2% | 59.2% | 25.9% | 55.8% | – | 52.3% | 32.7% | 31.1% | 40.5%
15 | CN1CCN(CCOc2ccc(-c3cnc4c(-c5ccc(C(F)(F)F)cc5)cnn4c3)cc2)CC1 | -33.6% (active) | -15.5% (active) | 96.1% | 61.4 | 1.48% (active) | 28.3% | 64.4% | 72.4% | -89.9% (active) | 85.1% | 63.3% | 60.1% | 53.7% | 38.1% | 67.4% | – | 31% | 69.5% | -13.7% (active) | -51.3% (active)
